This note sets out measurements from PubChem BioAssay (EPA / NIEHS).

For assay [1], the target named is Retinoic acid receptor alpha (Homo sapiens) (UniProt P10276). The experiment in a line: ATG_DR5_RAR_CIS: Attagene CIS-FACTORIAL HepG2 Assay for human Retinoic Acid Receptor Alpha (RARE), DR5 submotif (AID 2282934; active = hit-call score of the fitted dose curve at least 0.9, where 1 is the maximum; inactive = score below 0.9). As to conditions: HepG2 Attagene cis-factorial RARE DR5 reporter, mRNA; actives raise or lower the signal. The procedure, abridged: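 HepG2 cells transiently transfected with multiplexed reporter units under cis (DR5 RARE) promoters, so endogenous transcription factor activity is measured. After 24 h compound exposure, reporter mRNA is quantified by RT-PCR with fluorescent labelling and capillary electrophoresis; bidirectional fitting versus DMSO.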

Assay [2] can be described thus: ATG_PPRE_CIS: Attagene CIS-FACTORIAL HepG2 Assay for human Peroxisome Proliferator-activated Response Element (PPRE) (AID 2282958; active = hit-call score of the fitted dose curve at least 0.9, where 1 is the maximum; inactive = score below 0.9). The note with it: HepG2 PPRE cis-element reporter, Attagene transcription factor profiling; actives raise or lower the signal. The procedure, abridged:
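Cells are first transfected transiently with the multiplexed reporter library, then dosed for 24 h. Total RNA is reverse-transcribed, amplified, fluorescently end-labeled and HpaI-cut before capillary electrophoresis; activity is fitted bidirectionally against DMSO controls.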

Assay [3] can be described thus: ATG_M_19_TRANS: Attagene TRANS-FACTORIAL HepG2 Assay for M19 Transcription Factor (Internal Marker) (AID 2282974). As to conditions: HepG2 Attagene TRANS-FACTORIAL M19 internal marker reporter. The procedure, abridged:
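Cells: human HepG2, transiently transfected with multiplexed reporter transcription units. Exposure: 24 h. Detection: RT-PCR of reporter mRNA with capillary electrophoresis. Analysis: gain-of-signal vs DMSO.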

The target in assay [4] is Nuclear receptor subfamily 4 group A member 2 (Homo sapiens) (UniProt P43354). Description: ATG_NURR1_TRANS: Attagene TRANS-FACTORIAL HepG2 Assay for human Nuclear Receptor Related Protein 1 (NURR1) (AID 2282985). The note with it: HepG2 Attagene TRANS reporter, mRNA readout. The procedure, abridged:
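Chimeric NR-Gal4 proteins were expressed in human HepG2 cells bearing GAL4-UAS reporter units, and induced reporter mRNA was quantified 24 h post-dosing by RT-PCR and capillary electrophoresis.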

Assay [5] concerns the target human RAR-related Orphan Receptor beta (RORb), RORB (gene 6096) (UniProt Q92753). The experiment in a line: ATG_RORb_TRANS: Attagene TRANS-FACTORIAL HepG2 Assay for human RAR-related Orphan Receptor beta (RORb) (AID 2283010).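 As to AC50: potency for increased reporter mRNA meaning activation of RORb-Gal4 chimera.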 The procedure, abridged: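 HepG2, transient MRTU transfection (GAL4-UAS reporters, exogenous NR-Gal4 chimeras); 24 h compound exposure; total RNA → RT-PCR → 6-FAM primer extension → HpaI digest → CE fluorescence. Positive direction vs DMSO baseline.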

Assay [6] can be described thus: TOX21_p53_BLA_p3_viability: Viability Assessment in the Tox21 HCT-116 p53 Agonism Beta-lactamase Assay, Phase 3 (AID 2283593).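 Also: cells exposed to compound for 16 h before reading.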 The procedure, abridged: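 HCT-116 cells (4000/well) rested 5 h at 37C, then got DMSO compounds by pin tool (217-fold dilution) for 16 h at 37C, 5% CO2. After the bla read, CellTiter-Glo was added and luminescence read at 30 min, room temperature.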

For assay [7], the target named is Bile acid receptor (Homo sapiens) (UniProt Q96RI1). The experiment in a line: ATG_IR1_CIS: Attagene CIS-FACTORIAL HepG2 Assay for human Nuclear Receptor Subfamily 1 Group H Member 4 (NR1H4), IR1 submotif (AID 2282946; active = hit-call score of the fitted dose curve at least 0.9, where 1 is the maximum; inactive = score below 0.9). The note with it: IR1 reporter transcription, actives raise or lower the signal. The procedure, abridged:
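Readout: reporter transcript levels by RT-PCR with fluorescent capillary electrophoresis, from HepG2 cells transiently transfected with multiplexed cis-regulated reporters and dosed 24 h. Gain- or loss-of-signal fitted versus DMSO negative control.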

Assay [8] can be described thus: ATG_NF_kB_CIS: Attagene CIS-FACTORIAL HepG2 Assay for human Nuclear Factor Kappa B (NF-kB) (AID 2282991; active = hit-call score of the fitted dose curve at least 0.9, where 1 is the maximum; inactive = score below 0.9). The note with it: HepG2 Attagene cis-factorial NF-kB reporter mRNA; actives raise or lower the signal. The procedure, abridged: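 Endogenous transcription factor activity in HepG2 was captured via cis-regulated reporter constructs; after 24 h dosing, reporter mRNA was reverse-transcribed, amplified, fluorescently labelled and sized by capillary electrophoresis, with activity fitted bidirectionally relative to DMSO.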

Assay [9] has as its target human Peroxisome Proliferator-activated Receptor delta (PPARd), PPARD (gene 5467) (UniProt Q03181). Description: ATG_PPARd_TRANS: Attagene TRANS-FACTORIAL HepG2 Assay for human Peroxisome Proliferator-activated Receptor delta (PPARd) (AID 2283002). The procedure, abridged:
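HepG2 cells transiently transfected with multiplexed GAL4-UAS reporter units and exogenous chimeric NR-Gal4 proteins; 24 h compound exposure. Reporter mRNA measured by RT-PCR, 6-FAM labelling, HpaI digestion and capillary electrophoresis; gain of signal versus DMSO.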

Assay [10] addresses Nuclear receptor subfamily 1 group I member 2 (Homo sapiens) (UniProt O75469). The experiment in a line: ATG_PXR_TRANS: Attagene TRANS-FACTORIAL HepG2 Assay for human Pregnane X Receptor (PXR) (AID 2283008). An outline of the steps: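 Multiplexed TRANS reporter panel in HepG2; this component tracks PXR-Gal4-driven reporter mRNA after 24 h dosing, measured by RT-PCR with capillary electrophoresis fluorescence, fitted against DMSO.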

Assay [11] concerns the target human Vitamin D Receptor (VDR), VDR (gene 7421) (UniProt P11473). Description: ATG_VDR_TRANS: Attagene TRANS-FACTORIAL HepG2 Assay for human Vitamin D Receptor (VDR) (AID 2283022). An outline of the steps: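 RT-PCR/capillary electrophoresis read-out of reporter mRNA induction in transiently transfected HepG2; 24 h dosing; chimeric NR-Gal4 (TRANS format); gain-of-signal fit against DMSO baseline.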

The nature of assay [12]: ATG_XTT_Cytotoxicity: Cytotoxicity Assessment in the Attagene TRANS-FACTORIAL HepG2 Assay (AID 2283584). The procedure, abridged: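 XTT readout of cell number in transfected HepG2 cells, 24 h post-dosing; DMSO serves as negative control and baseline, with activity taken as loss of viability signal.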
Assay [13] can be described thus: CCTE_Harrill_HTTr_Viability_MCF7: CCTE's 6-hour Cell Viability Assessment for the High-Throughput Transcriptomics (HTTr) Platform, in MCF-7 cells cultured in DMEM + 10% fetal bovine serum, Harrill Lab (AID 2284010; active = hit-call score of the fitted dose curve at least 0.9, where 1 is the maximum; inactive = score below 0.9). The procedure, abridged: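 PI exclusion, high-content imaging; 8-pt dilution series, 6 h exposure; bidirectional fit vs DMSO (neg. ctrl/baseline); gain of signal = loss of membrane integrity.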

Assay [14] in a line: CCTE_Harrill_HTTr_Apoptosis_MCF7: CCTE's 6-hour Apoptosis Assessment for the High-Throughput Transcriptomics (HTTr) Platform, in MCF-7 cells cultured in DMEM + 10% fetal bovine serum, Harrill Lab (AID 2284011; active = hit-call score of the fitted dose curve at least 0.9, where 1 is the maximum; inactive = score below 0.9). An outline of the steps: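 Read-out: CellEvent Caspase 3/7 Green signal by high content imaging, gain-of-signal indicating apoptosis. MCF-7 cells, DMEM + 10% FBS, eight-point dilution series, 6 h exposure. Curves fitted bidirectionally relative to DMSO negative control.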

Assay [15] has as its target Oxysterols receptor LXR-alpha (Homo sapiens) (UniProt Q13133). Description: ATG_LXRa_TRANS: Attagene TRANS-FACTORIAL HepG2 Assay for human Liver X Receptor alpha (LXRa) (AID 2282980). The note with it: HepG2 Attagene TRANS reporter, LXRa transactivation. An outline of the steps: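 Read-out: reporter transcript levels by RT-PCR plus capillary electrophoresis, fluorescence intensity. Transiently transfected HepG2, exogenous NR-GAL4 chimera, GAL4-UAS reporters; 24 h compound exposure. Activity = increase over DMSO negative control.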

For assay [16], the target named is human RAR-related Orphan Receptor gamma (RORg), RORC (gene 6097) (UniProt P51449). The experiment in a line: ATG_RORg_TRANS: Attagene TRANS-FACTORIAL HepG2 Assay for human RAR-related Orphan Receptor gamma (RORg) (AID 2283011). The procedure, abridged: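 Transient MRTU transfection of HepG2 (TRANS format, exogenous NR-Gal4 chimera). 24 h dosing. Total RNA → oligo(dT) RT → PCR → 6-FAM labelling → HpaI cut → CE. Gain vs DMSO.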

The target in assay [17] is Retinoic acid receptor RXR-alpha (Homo sapiens) (UniProt P19793). The experiment in a line: ATG_RXRa_TRANS: Attagene TRANS-FACTORIAL HepG2 Assay for human Retinoid X Receptor alpha (RXRa) (AID 2283012). An outline of the steps:
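Read-out: fluorescent reporter-transcript fragments quantified by capillary electrophoresis after RT-PCR. Transiently transfected HepG2 cells carrying GAL4-UAS reporters and NR-GAL4 chimeras were exposed to chemical for 24 h; activity scored as increase over DMSO.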

In assay [18] the target is Glucocorticoid receptor (Homo sapiens) (UniProt P04150). The experiment in a line: ATG_GR_TRANS: Attagene TRANS-FACTORIAL HepG2 Assay for human Glucocorticoid Receptor (GR) (AID 2282978).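 Also: activators score as hits since higher reporter transcript over DMSO is fitted.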 As to conditions: HepG2 Attagene TRANS GR reporter, mRNA transcription. An outline of the steps:
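In this trans-factorial format, exogenous NR-GAL4 chimeric proteins in transfected HepG2 cells regulate GAL4-UAS reporter transcription. After 24 h treatment, reporter mRNA induction relative to DMSO is read by RT-PCR and capillary electrophoresis.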

Assay [19] deals with human Peroxisome Proliferator-activated Receptor alpha (PPARa), PPARA (gene 5465) (UniProt Q07869). The experiment in a line: ATG_PPARa_TRANS: Attagene TRANS-FACTORIAL HepG2 Assay for human Peroxisome Proliferator-activated Receptor alpha (PPARa) (AID 2283001).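 Also: potency for gain of reporter signal over DMSO so agonist or activator.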 The procedure, abridged:
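Exposure: 24 h, transiently transfected HepG2 cells. Endpoint: GAL4-UAS reporter mRNA, RT-PCR with capillary electrophoresis fluorescence. Baseline: DMSO; increases fitted.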

Molecules are shown by their SMILES. Records with an inconclusive call do not appear. Active and inactive are the calls of the source. The calls were made as follows, unless noted: active = hit-call score of the fitted dose curve at least 0.9, where 1 is the maximum; inconclusive = response in the unintended direction; inactive = score below 0.9.

Sequence of Nuclear receptor subfamily 4 group A member 2 (Homo sapiens) (P43354 whole entry, looked up, the tested form may be a part): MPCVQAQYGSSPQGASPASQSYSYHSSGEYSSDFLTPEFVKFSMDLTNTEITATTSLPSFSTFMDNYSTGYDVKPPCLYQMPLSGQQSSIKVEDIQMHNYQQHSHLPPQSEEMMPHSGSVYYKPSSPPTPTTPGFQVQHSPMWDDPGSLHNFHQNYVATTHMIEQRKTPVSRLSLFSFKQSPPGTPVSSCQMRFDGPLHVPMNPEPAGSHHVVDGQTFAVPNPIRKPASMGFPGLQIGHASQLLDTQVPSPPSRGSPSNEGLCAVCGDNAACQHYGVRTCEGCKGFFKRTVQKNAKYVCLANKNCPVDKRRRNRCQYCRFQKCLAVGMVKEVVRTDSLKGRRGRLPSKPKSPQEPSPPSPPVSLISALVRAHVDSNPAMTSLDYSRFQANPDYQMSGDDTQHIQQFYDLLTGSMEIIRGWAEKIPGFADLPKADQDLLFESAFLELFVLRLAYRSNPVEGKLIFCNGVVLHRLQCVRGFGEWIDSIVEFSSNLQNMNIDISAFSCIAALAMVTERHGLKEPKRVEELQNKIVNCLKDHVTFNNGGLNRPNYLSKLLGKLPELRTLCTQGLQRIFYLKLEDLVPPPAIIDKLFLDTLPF
Sequence of Retinoic acid receptor RXR-alpha (Homo sapiens) (P19793 whole entry, looked up, the tested form may be a part): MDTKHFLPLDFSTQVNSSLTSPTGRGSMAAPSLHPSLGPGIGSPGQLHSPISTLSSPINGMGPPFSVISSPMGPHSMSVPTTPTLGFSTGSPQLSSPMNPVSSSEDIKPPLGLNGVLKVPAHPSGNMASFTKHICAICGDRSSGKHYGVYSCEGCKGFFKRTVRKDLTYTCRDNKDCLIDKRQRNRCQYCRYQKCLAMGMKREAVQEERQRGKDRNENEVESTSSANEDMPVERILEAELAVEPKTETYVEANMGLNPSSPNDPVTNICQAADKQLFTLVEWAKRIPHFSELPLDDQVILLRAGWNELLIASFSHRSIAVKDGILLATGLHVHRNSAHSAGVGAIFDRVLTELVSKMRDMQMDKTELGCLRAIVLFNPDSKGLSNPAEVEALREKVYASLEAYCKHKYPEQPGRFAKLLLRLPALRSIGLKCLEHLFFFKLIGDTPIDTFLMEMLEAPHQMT
Sequence of human RAR-related Orphan Receptor beta (RORb), RORB (gene 6096) (Q92753 whole entry, looked up, the tested form may be a part): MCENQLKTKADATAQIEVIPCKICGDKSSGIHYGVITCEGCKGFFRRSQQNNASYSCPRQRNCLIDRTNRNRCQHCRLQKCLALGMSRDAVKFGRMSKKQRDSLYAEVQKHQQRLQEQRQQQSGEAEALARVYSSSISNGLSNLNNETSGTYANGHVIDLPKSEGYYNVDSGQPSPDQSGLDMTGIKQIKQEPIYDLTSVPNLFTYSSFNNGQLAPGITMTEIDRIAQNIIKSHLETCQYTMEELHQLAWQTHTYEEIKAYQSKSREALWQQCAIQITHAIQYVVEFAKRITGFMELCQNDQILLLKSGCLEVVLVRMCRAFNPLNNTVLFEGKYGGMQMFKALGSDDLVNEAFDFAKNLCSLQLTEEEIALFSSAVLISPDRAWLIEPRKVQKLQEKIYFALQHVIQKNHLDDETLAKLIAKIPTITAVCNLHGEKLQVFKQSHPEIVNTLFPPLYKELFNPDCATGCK
Sequence of human Vitamin D Receptor (VDR), VDR (gene 7421) (P11473 whole entry, looked up, the tested form may be a part): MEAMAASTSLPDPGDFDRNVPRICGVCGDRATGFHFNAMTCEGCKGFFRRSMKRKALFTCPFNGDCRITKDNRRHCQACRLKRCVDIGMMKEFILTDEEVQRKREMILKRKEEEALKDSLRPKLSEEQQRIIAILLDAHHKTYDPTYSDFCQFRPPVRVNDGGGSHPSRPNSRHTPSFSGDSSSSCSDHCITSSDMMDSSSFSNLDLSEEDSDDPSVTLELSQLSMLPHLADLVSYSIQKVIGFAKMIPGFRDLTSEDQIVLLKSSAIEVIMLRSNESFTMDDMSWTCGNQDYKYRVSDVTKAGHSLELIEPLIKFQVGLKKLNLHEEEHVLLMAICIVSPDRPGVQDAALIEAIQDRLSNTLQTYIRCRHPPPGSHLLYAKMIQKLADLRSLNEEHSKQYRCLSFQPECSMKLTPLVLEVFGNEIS
Sequence of Oxysterols receptor LXR-alpha (Homo sapiens) (Q13133 whole entry, looked up, the tested form may be a part): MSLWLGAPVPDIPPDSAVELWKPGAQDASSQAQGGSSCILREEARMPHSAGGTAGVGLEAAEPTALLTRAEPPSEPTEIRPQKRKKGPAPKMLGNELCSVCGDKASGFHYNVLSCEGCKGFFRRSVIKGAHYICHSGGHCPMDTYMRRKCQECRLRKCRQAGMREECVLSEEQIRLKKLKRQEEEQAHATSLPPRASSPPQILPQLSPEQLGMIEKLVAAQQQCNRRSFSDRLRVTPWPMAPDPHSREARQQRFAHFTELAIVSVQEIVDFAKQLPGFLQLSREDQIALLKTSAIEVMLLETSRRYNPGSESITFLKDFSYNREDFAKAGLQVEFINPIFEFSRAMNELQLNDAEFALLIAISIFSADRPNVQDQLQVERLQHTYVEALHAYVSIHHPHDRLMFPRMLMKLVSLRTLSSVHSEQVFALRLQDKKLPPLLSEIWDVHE
Sequence of human Peroxisome Proliferator-activated Receptor delta (PPARd), PPARD (gene 5467) (Q03181 whole entry, looked up, the tested form may be a part): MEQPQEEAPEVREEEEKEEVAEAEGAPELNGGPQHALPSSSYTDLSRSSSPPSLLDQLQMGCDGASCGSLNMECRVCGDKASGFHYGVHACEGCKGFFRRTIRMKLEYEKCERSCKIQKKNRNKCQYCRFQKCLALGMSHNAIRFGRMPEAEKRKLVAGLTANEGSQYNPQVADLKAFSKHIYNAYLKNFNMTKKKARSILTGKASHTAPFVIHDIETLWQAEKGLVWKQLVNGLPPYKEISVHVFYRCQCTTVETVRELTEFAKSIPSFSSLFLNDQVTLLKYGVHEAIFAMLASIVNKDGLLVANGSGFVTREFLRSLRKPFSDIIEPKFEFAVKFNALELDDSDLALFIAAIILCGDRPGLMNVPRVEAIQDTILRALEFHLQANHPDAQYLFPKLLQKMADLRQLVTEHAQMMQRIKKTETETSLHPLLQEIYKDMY
Sequence of Bile acid receptor (Homo sapiens) (Q96RI1 whole entry, looked up): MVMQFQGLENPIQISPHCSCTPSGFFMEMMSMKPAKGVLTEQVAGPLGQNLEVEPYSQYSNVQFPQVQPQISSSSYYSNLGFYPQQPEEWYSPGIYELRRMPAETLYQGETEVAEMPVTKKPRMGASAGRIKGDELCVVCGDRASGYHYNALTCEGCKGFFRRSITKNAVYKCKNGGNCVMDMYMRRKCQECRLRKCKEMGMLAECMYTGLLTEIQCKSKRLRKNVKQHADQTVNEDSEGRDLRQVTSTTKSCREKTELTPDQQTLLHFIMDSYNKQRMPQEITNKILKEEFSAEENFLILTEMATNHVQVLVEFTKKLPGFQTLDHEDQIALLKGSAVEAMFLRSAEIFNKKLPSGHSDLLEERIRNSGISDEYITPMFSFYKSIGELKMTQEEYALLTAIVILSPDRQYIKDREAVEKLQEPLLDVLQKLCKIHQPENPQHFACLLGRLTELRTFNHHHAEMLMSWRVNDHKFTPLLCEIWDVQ
Sequence of Retinoic acid receptor alpha (Homo sapiens) (P10276 whole entry, looked up): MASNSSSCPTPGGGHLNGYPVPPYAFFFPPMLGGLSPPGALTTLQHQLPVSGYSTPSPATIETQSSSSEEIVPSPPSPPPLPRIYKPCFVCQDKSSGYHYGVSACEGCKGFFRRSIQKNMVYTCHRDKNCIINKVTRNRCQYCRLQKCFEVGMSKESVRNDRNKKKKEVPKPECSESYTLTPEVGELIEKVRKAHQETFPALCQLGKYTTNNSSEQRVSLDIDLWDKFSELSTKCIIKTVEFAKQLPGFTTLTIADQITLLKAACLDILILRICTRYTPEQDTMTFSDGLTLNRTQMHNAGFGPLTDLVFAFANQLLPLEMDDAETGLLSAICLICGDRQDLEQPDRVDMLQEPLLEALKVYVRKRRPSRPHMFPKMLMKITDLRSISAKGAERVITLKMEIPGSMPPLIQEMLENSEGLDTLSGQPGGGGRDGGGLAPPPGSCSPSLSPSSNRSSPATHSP
Sequence of human RAR-related Orphan Receptor gamma (RORg), RORC (gene 6097) (P51449 whole entry, looked up, the tested form may be a part): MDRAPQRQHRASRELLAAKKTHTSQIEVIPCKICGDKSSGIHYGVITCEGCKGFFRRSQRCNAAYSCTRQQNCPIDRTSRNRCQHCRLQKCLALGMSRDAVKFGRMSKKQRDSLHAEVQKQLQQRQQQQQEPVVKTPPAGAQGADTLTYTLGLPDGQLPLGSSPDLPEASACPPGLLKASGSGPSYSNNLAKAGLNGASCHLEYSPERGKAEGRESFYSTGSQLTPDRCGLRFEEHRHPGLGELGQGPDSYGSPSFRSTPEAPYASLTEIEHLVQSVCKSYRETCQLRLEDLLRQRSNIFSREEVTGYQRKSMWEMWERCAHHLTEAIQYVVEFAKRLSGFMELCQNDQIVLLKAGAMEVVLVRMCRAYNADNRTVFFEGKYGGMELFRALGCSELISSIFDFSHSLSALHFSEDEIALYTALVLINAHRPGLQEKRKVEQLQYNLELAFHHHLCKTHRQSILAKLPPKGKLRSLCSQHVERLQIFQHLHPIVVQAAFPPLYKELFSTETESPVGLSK
Sequence of Nuclear receptor subfamily 1 group I member 2 (Homo sapiens) (O75469 whole entry, looked up, the tested form may be a part): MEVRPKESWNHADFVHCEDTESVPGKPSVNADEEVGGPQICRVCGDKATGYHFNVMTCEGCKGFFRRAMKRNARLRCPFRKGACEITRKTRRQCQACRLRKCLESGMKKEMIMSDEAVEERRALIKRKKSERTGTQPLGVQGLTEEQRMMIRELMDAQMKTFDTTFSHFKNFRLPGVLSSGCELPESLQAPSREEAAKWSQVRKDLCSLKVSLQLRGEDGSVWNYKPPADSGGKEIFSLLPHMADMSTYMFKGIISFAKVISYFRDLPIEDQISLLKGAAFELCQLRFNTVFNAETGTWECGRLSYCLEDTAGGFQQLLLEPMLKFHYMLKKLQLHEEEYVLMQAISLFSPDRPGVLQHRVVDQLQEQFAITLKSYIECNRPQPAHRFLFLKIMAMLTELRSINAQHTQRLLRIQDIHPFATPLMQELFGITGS

With `Cc1ncc(C[n+]2csc(CCO)c2C)c(N)n1`, the molecule was classed as inactive in [1], in assay [2], in assay [3], in assay [4], in [5] and in [6].

As usually defined, the AC50 is the concentration at which the activity in the assay is half-maximal. On to `CC(=O)c1cc2c(cc1C)C(C)(C)C(C)CC2(C)C` (centres undefined), for which the AC50 in assay [7] was 179000 nM (active); in [10] it was 3250 nM (active). The molecule was called inactive in assay [2], in assay [3], in [8], in assay [9], in assay [11] and in assay [12]. Further, the result in [13] and in assay [14] was inactive.

Take `C=COCCCl`: the outcome in [7], in assay [3], in [15], in [8], in assay [5] and in assay [16] was inactive. Besides, the molecule was classed as inactive in assay [17], in assay [12], in [13] and in [14].

As to `CN(C)N`, the molecule was classed as inactive in assay [1], in assay [18], in assay [17], in assay [11], in [12] and in assay [6]. For the same molecule, the result in assay [13] and in [14] was inactive.

Turning to `C[C@]12CC[C@H](O)C[C@H]1CC[C@@H]1[C@@H]2C[C@@H](O)[C@]2(C)[C@@H](C3=CC(=O)OC3)CC[C@]12O`, the molecule was classed as inactive in [7], in [2], in assay [15], in assay [4], in assay [8] and in [9]. The result in assay [10], in [16], in [11] and in assay [12] was inactive. Besides, the results for the concentration at half-maximal activity (AC50) in [19] and in assay [5] were 1780 nM (active) and 1290 nM (active), respectively.

Turning to `CCCCNP(N)(N)=S`, the outcome in assay [7], in assay [2], in assay [3], in assay [4], in assay [8] and in assay [9] was inactive. Besides, the call in assay [6] was inactive.

In the case of `Nc1ccccc1`, the outcome in assay [2], in [15], in assay [17], in assay [11], in assay [13] and in [14] was inactive.
